Source: the supplement of paper PMC12045047
Unmarked numbers belong to inactive results.

What follows are molecules tested on primary human airway basal cells (HBEC, luciferase-transduced) (assay: proliferation (luciferase bioluminescence) Z score relative to plate mean; higher = more proliferation / more cells, active = 1.96 or more). Settings: donor: 1; 0.5 µM; library: ENZO Libraries; 4 days.
Method: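 Primary human bronchial epithelial (airway basal) cells from two donors, lentivirally transduced with pHIV-Luc-ZsGreen, were seeded at 2000 cells/well in 384-well plates in FAD medium with ENZO or Prestwick library compounds and cultured for 4 days. Luciferin was then added and bioluminescence was read as a measure of cell number. Relative light units were converted to Z scores against the plate, and the mean of triplicate wells is reported.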
Molecule `CC(=O)c1c(O)c(C)c(O)c(Cc2c(O)c3c(c(C(=O)/C=C/c4ccccc4)c2O)OC(C)(C)C=C3)c1O` [Rottlerin] has a proliferation of 0.583. Work on `CCC(=O)CCCCC[C@@H]1NC(=O)[C@H]2CCCCN2C(=O)[C@H]([C@@H](C)CC)NC(=O)[C@H](Cc2cn(OC)c3ccccc23)NC1=O` [Apicidin] yielded a proliferation of -0.149. `N#C/C(=C\c1ccc(O)c(O)c1)C(N)=S` gave a proliferation of -0.0372. For `N#CC(C#N)=Cc1cc(O)c(O)c(O)c1`, the proliferation was -0.0382. `N#CC(C#N)=Cc1cc(O)c(O)c([N+](=O)[O-])c1` gave a proliferation of -0.414. With `Cc1cc(O)c2c(=O)c3c(O)cc(O)c4c5c(O)cc(O)c6c(=O)c7c(O)cc(C)c8c1c2c(c34)c(c78)c65` [Hypericin] the proliferation was 0.248. Molecule `N[C@@H]1C[C@H]1c1ccccc1.N[C@H]1C[C@@H]1c1ccccc1` [Tranylcypromine hemisulfate] has a proliferation of -0.212. `COC[C@H]1OC(=O)c2coc3c2[C@@]1(C)C1=C(C3=O)[C@@H]2CCC(=O)[C@@]2(C)C[C@H]1OC(C)=O` [Wortmannin] showed a proliferation of -1.04. Molecule `CC(=O)Oc1ccc(/C=C/c2cc(OC(C)=O)cc(OC(C)=O)c2)cc1` [Triacetylresveratrol] has a proliferation of 1.28. `NCCc1ccc(S(=O)(=O)F)cc1` was tested, and the proliferation was -0.284. With `N#CC(C#N)=Cc1ccc([N+](=O)[O-])c(O)c1` the proliferation was -0.571. For `N#CC(C#N)=Cc1ccc(O)c(O)c1`, the proliferation was 0.456. For `C/C(O)=C(\C#N)C(=O)Nc1cc(Br)ccc1Br`, the proliferation was 0.22.

Same assay, conditions: donor: 1; 5 µM; library: ENZO Libraries; 4 days
`CC(=O)c1c(O)c(C)c(O)c(Cc2c(O)c3c(c(C(=O)/C=C/c4ccccc4)c2O)OC(C)(C)C=C3)c1O` [Rottlerin] gave a proliferation of -0.384. `CCC(=O)CCCCC[C@@H]1NC(=O)[C@H]2CCCCN2C(=O)[C@H]([C@@H](C)CC)NC(=O)[C@H](Cc2cn(OC)c3ccccc23)NC1=O` [Apicidin] gave a proliferation of -0.303. `N#C/C(=C\c1ccc(O)c(O)c1)C(N)=S` showed a proliferation of -0.285. `N#CC(C#N)=Cc1cc(O)c(O)c(O)c1` was tested, and the proliferation was -0.000622. `N#CC(C#N)=Cc1cc(O)c(O)c([N+](=O)[O-])c1` gave a proliferation of -0.101. Molecule `Cc1cc(O)c2c(=O)c3c(O)cc(O)c4c5c(O)cc(O)c6c(=O)c7c(O)cc(C)c8c1c2c(c34)c(c78)c65` [Hypericin] has a proliferation of -0.261. `N[C@@H]1C[C@H]1c1ccccc1.N[C@H]1C[C@@H]1c1ccccc1` [Tranylcypromine hemisulfate] was tested, and the proliferation was -0.48. `COC[C@H]1OC(=O)c2coc3c2[C@@]1(C)C1=C(C3=O)[C@@H]2CCC(=O)[C@@]2(C)C[C@H]1OC(C)=O` [Wortmannin] was tested, and the proliferation was -0.831. `CC(=O)Oc1ccc(/C=C/c2cc(OC(C)=O)cc(OC(C)=O)c2)cc1` [Triacetylresveratrol] was tested, and the proliferation was 4.6 (active). In the case of `NCCc1ccc(S(=O)(=O)F)cc1`, the proliferation is reported as -0.0822. With `N#CC(C#N)=Cc1ccc([N+](=O)[O-])c(O)c1` the proliferation was -0.0791. `N#CC(C#N)=Cc1ccc(O)c(O)c1` was tested, and the proliferation was 0.134. `C/C(O)=C(\C#N)C(=O)Nc1cc(Br)ccc1Br` gave a proliferation of 0.228.
